High-throughput results deposited in PubChem BioAssay by National Center for Advancing Translational Sciences (NCATS).
Hits are enriched below; roughly 19% of the tested compounds scored in any of these assays.
KB-V1 MDR tox: kills drug-selected multidrug resistant KB-V1 cells; KB-V1 MDR cells viability, CellTiter-Glo, 72 h; Potency, µM (doses to about 46.1 µM), most hits filed as cytotoxic; hit rate 3.4% among 400,000; AID 1347076; note: nearly all actives have a fitted effect of over 60% in size
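KB-V1, DMEM (no phenol red) + 10% FBS; cpd pin-transferred, titration series; 72 h, 37 degrees C; CellTiter-Glo, luminescence. Data normalized, curve-fit.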
HT1080 IDH1KD tx: toxicity to HT-1080 IDH1 knockdown cells (counter line); HT-1080 IDH1 knockdown viability, ATP luminescence, 48 h; hit rate 2% among 360,000; Potency, µM (titrated, usually from 46.1 µM), hits mostly cytotoxic
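HT-1080-IDH1KD cells (IDH1 knocked down), 750/well in RPMI with 5% FBS, treated with compound 48 h at 37 degrees C. Viability by CellTiter-Glo luminescence, normalised to DMSO and no-cell wells; concentration-response curves classed.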
KB-3-1 cytotox: KB-3-1 parental cell cytotoxicity | KB-3-1 viability, CellTiter-Glo ATP luminescence, 72 h | Potency, µM (top dose mostly 46.1 µM), usual class: cytotoxic | hit rate 1.4% among 400,000; note: nearly all actives have a fitted effect of over 60% in size
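KB-3-1 cells, DMEM (no phenol red) + 10% FBS; compound by pin transfer, 72 h, 37 °C. Readout: CellTiter-Glo luminescence after 10 min. Data normalized, curve-fitted.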
TDP1 cell CPT: growth inhibition of DT40 Tdp1-/-;hTDP1 cells with camptothecin (screen for TDP1 inhibitors). AID 686979. chicken DT40 Tdp1-/-;hTDP1 cells + 20 nM CPT, ATP luminescence, 48 h. Potency, µM (titrated, usually from 46.2 µM), usual class: inhibitors. hit rate 12% among 420,000; note: nearly all actives have a fitted effect of over 55% in size
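Cell growth measured by CellTiter-Glo luminescence after a minimum 48 h, 37 C compound exposure with 20 nM CPT in Tdp1-knockout DT40 cells stably expressing hTDP1, seeded 400/well; qHTS titration format.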
TDP1 cell noCPT: qHTS for Inhibitors of human tyrosyl-DNA phosphodiesterase 1 (TDP1): qHTS in cells in absence of CPT; DT40 Tdp1-/- hTDP1 cells, no CPT, ATP luminescence, 48 h; Potency, µM (doses to about 46.2 µM), most hits filed as inhibitors; hit rate 15% among 420,000; AID 686978, 2013; note: nearly all actives have a fitted effect of over 55% in size
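Cells were dispensed at 400 per well, compounds added by pin tool, plates incubated ≥48 hr at 37 °C, then CellTiter-Glo added for 30 min at room temperature before luminescence reading. Line: DT40 Tdp1-/- complemented with hTDP1; camptothecin omitted.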
HT1080-NT tox: kills 2HG-producing HT-1080-NT fibrosarcoma cells. hit rate 1.6% among 360,000. Potency, µM (highest dose often 46.1 µM), hits mostly cytotoxic. HT-1080-NT fibrosarcoma viability, CellTiter-Glo ATP luminescence, 48 h. AID 686970;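 note: NT is the 2HG producing partner of a matched IDH1 knockdown line; nearly all actives have a fitted effect of over 55% in size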
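HT-1080-NT fibrosarcoma cells (2HG-overproducing), 750 cells/well in RPMI with 5% FBS, dosed after 2 h and incubated 48 h at 37C. CellTiter-Glo luminescence normalized to DMSO and no-cell wells; concentration-response curves fitted and classed.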
Numbers stand for hits; . = inactive; ? = inconclusive; / = no result shown; ! = a repeat was not active. Calls come from the whole dose curve; as a rule, active = well fitted curve in the direction sought with a large enough effect; inconclusive = small, poorly fitted or top-dose-only effect, or another doubt; inactive = no such curve, though single readings can be large; an effect the other way counts as inactive or inconclusive.

SMILES	KB-V1 MDR tox	HT1080 IDH1KD tx	KB-3-1 cytotox	TDP1 cell CPT	TDP1 cell noCPT	HT1080-NT tox
CN1C(=O)C(C)(C)c2cc(S(=O)(=O)N3CCN(c4cccc(Cl)c4)CC3)ccc21	.	.	.	?	?	.
COc1ccc(S(=O)(=O)N2CCNC(=O)C2)cc1Br	.	.	.	.	.	.
Cn1cc(C(=O)c2ccc(Cl)cc2)cc1-c1nc2ccccc2n1C	13µM	?	.	13µM	18µM	?
CC(C)C(=O)Nc1cccc(C(=O)N2CCCCC2C)c1 (stereo unspecified)	.	.	.	18µM	15µM	.
Cc1ccc(-n2c(O)c(/C=N/n3cnnc3)c3ccccc3c2=O)cc1	.	.	.	.	.	.
O=c1cc(CN2CCN(C/C=C/c3ccccc3)CC2)c2cc(O)c(-c3ccccc3)cc2o1	.	.	?	18µM	18µM	.
COc1cc(NC(=O)COc2ccc(Cl)cc2)ccc1-c1cc2ccccc2oc1=O	?	?	?	4.1µM	4.6µM	?
CCC1CCCCN1CCCNC(=O)c1c(O)nc2c(C)cccn2c1=O (stereo unspecified)	.	.	.	.	.	.
Cc1cccc(NC(=O)c2onc3c2CCCC3)n1	13µM	?	?	9.2µM	?	.
COc1cc(=O)n2c(c1C(=O)N(C)Cc1nccs1)CCN(Cc1ccc(F)c(F)c1)CC2	/	/	/	?	.	/
COC(CNC(=O)c1ccc(N2CCc3ccccc32)c([N+](=O)[O-])c1)OC	15µM	.	?	?	?	.
COc1ccc(CNC(=O)C[C@H]2C[C@H](C(=O)N3CCCCC3)[C@@]3(C)c4[nH]c5cc(-c6ccco6)ccc5c4CCN3C2=O)cc1OC	?	.	.	?	18µM	.
NS(=O)(=O)c1ccc(N2CCN(CCOc3ccc(Cl)cc3)CC2)nc1	.	.	?	?	15µM	?
Cc1cccc(CN2CCC(C(=O)Nc3cccc(-c4cscn4)c3)CC2)n1	.	.	.	?	23µM	.
CCOc1ccccc1NC(=O)c1cn(C2CCCC2)c(=O)c2c1c1ccccc1n2C	/	/	/	13µM	9.2µM	/
COc1ccc(Cl)cc1-c1nc(-c2ccc(NC(=O)c3cccs3)cc2)no1	.	.	?	?	21µM	.
O=C(c1ccco1)N1CCN(C(=O)c2ccc(COc3ccc4c(c3)CCC4)o2)CC1	16.4µM	.	.	?	?	.
CCc1ccccc1NC(=O)c1ccc2c(c1)N(Cc1cccc(Cl)c1)C(=O)c1ccccc1S2(=O)=O	.	/	.	/	/	/
COc1cc(NC(=O)CSc2cc(=O)n(C)c3ccccc23)cc(OC)c1OC	.	/	.	10µM	?	/
O=C(Nc1nc(-c2ccccn2)cs1)Nc1ccc(F)cc1F	.	?	.	4.61µM	2.91µM	?
COc1ccc(CCNC(=O)C2CC3Cn4c(nc5ccccc54)C3N2C)cc1 (stereo unspecified)	.	.	.	.	.	.
COc1cccc(CNC(=O)CCc2c(C)nc3c(c(C)nn3-c3ccc(C)c(C)c3)c2C)c1	?	/	.	20.6µM	20.6µM	/
COc1ccccc1CNC(=O)C1CC2Cn3c(nc4cc(C)c(C)cc43)C2N1C (stereo unspecified)	.	.	13µM	.	.	.
O=C(c1ccccc1)N1N=C(c2ccccc2)CC1c1ccccc1O (stereo unspecified)	.	25.9µM	.	23.1µM	?	23.1µM
O=C(N/N=C/c1cccc(Br)c1)c1ccc(Br)cc1	.	.	.	.	.	.
SMILES	KB-V1 MDR tox	HT1080 IDH1KD tx	KB-3-1 cytotox	TDP1 cell CPT	TDP1 cell noCPT	HT1080-NT tox
Cc1cc[n+](C)c2ccccc12	.	/	.	.	.	/
COc1ccccc1CCC(=O)OCC(=O)Nc1ccc2[nH]c(=O)[nH]c2c1	.	.	.	.	.	.
CN(CC(=O)Nc1ccccc1C(F)(F)F)CC(=O)N1CCCCCC1	/	.	/	.	.	.
Cc1ccnc(N2CCN(C(=O)CSc3nc4ccccc4nc3N3CCC(C)CC3)CC2)c1	.	.	.	?	?	.
Cc1c(-c2cccc(NC(=O)c3cccs3)c2)nc2ncccn12	.	.	.	.	?	.
Cc1ccc(S(=O)(=O)NC(=O)COc2cc(C)ccc2C(C)C)cc1	.	.	.	?	.	.
COc1cccc(C(=O)Nc2nnc(C(C)C)s2)c1	.	.	.	.	.	.
O=C1NN=C(CSc2n[nH]c(=S)s2)CS1	?	.	.	.	.	?
Cc1ccc(Cn2c(CN3CCC(C(=O)NCc4cccnc4)CC3)cc3ccccc32)cc1	.	/	.	?	?	/
Cc1ccc(NC(=O)C2CCN(c3cnccn3)CC2)cc1C	.	.	.	.	.	.
O=C(Nc1cccc(NC(=O)c2ccc(-c3ccc(Br)cc3)o2)c1)c1ccco1	.	?	.	?	13µM	.
